JMJD2A Tudor inh: JMJD2A Tudor domain (human) inhibition | AlphaScreen JMJD2A-Tudor / H3K4me3 peptide binding | AID 504339 | 390,000 compounds, 4.4% hits | Potency, µM (series often up to 114 µM), actives largely listed as inhibitors | O75164; further: nearly all actives have a fitted effect of over 50% in size
G9a inh: blocks human histone lysine methyltransferase G9a; G9a H3K9 monomethylation, AlphaScreen, 2 h; Potency, µM (highest dose often 102 µM), usual class: inhibitors; 350,000 compounds, 8.8% hits; further: nearly all actives have a fitted effect of over 75% in size
Target sequence (Q96KQ7 913-1193 limits assumed): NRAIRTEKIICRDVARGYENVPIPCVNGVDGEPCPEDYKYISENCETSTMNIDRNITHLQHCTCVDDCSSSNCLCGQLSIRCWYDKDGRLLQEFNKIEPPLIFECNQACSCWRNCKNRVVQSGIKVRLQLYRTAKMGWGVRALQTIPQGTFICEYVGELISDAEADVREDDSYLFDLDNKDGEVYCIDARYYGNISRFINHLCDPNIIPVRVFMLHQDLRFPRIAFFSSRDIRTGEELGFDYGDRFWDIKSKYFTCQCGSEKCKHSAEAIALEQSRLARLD
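AlphaScreen read-out: biotin-H3K9 peptide (500 nM) methylation by 20 nM enzyme with 20 uM SAM, 2 h at room temperature after 15 min compound preincubation; anti-monomethyl H3K9 antibody plus donor/acceptor beads, 10 min dark.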
BAZ2B block: inhibitors of human BAZ2B bromodomain | Potency, µM (doses to about 114 µM), usual class: inhibitors | AID 504333 | Q9UIF8 | 360,000 compounds, 4.4% hits | AlphaScreen BAZ2B-H3K14Ac peptide displacement; further: nearly all actives have a fitted effect of over 60% in size
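Inhibition is scored as reduced AlphaScreen emission. The BAZ2B/b-H3(5-23)K14Ac complex (50 nM each) in PBS pH 7.4, 0.01% Tween-20 meets compound (up to 110 uM) for 30 min at RT before bead addition.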
L3MBTL1 block: blocks human L3MBTL1 | Potency, µM (highest dose often 57.1 µM), hits mostly inhibitors | Q9Y468 | 230,000 compounds, 0.66% hits | AID 485360 | AlphaScreen L3MBTL1–H3K9me1 peptide binding; further: nearly all actives have a fitted effect of over 60% in size
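AlphaScreen proximity signal between nickel-chelate acceptor and streptavidin donor beads (final 10 ug/mL) reports binding of 50 nM L3MBTL1 to 75 nM biotin-H3 K9me1 peptide; complex incubated with compounds 30 min at room temperature; cefsulodin titration as control.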
HP1b chromo inh: HP1-beta chromodomain-methylated histone interaction inhibition. P83916. AID 540317. AlphaScreen HP1-beta / biotin-H3K9me3 peptide binding. Potency, µM (highest dose often 114 µM), most hits filed as inhibitors. 390,000 compounds, 0.56% hits; further: nearly all actives have a fitted effect of over 70% in size
Target sequence (P83916 whole entry, looked up): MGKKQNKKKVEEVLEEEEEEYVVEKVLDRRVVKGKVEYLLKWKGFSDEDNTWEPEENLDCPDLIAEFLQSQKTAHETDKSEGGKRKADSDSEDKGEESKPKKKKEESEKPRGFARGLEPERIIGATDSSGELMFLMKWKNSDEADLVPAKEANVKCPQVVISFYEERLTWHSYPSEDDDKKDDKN
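AlphaScreen: HP1-beta (50 nM) preformed 30 min with biotin-H3(1-18)K9me3 peptide (50 nM) in PBS pH 7.4, 0.01% Tween-20. Compound added for 30 min at RT, then streptavidin donor/nickel chelate acceptor beads (10 ug/mL) for 30 min.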
Sfp PPTase inh: inhibitors of Bacillus subtilis Sfp phosphopantetheinyl transferase. Potency, µM, hits mostly inhibitors. Biochemical Sfp PPTase activity, qHTS. 310,000 compounds, 3.5% hits. Q9F4F7;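 further: the enzyme is Sfp with the accession as filed and its product quenches rhodamine fluorescence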
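Compounds were incubated with enzyme (final 15 nM) for 15 min at room temperature before substrate addition started the reaction. Fluorescence at 525 nm excitation, 598 nm emission was recorded immediately and after 30 minutes.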
Hits are given with their value; - = inactive; ? = inconclusive; . = no result given; ! = repeats disagree; [ ] = dose if it differs, or a comment. An excerpt weighted towards active compounds, which were near 12% of everything screened. The call rests on the fitted dose curve; in most records, active means well fitted curve in the direction sought with a large enough effect; inconclusive means small, poorly fitted or top-dose-only effect, or another doubt; inactive means no such curve, though single readings can be large; an effect the other way counts as inactive or inconclusive.

SMILES	JMJD2A Tudor inh	G9a inh	BAZ2B block	L3MBTL1 block	HP1b chromo inh	Sfp PPTase inh
Cc1cccc(Nc2nc(-c3ccc(O)cc3O)cs2)n1	?	50.1µM	?	-	-	?
COc1cccc2c1CCCC2CCCN1CCN(C2CCCCC2)CC1 (stereo not drawn)	.	.	.	.	.	-
O=C(Cn1cc(CNCc2ccccc2)nn1)Nc1cc(C(F)(F)F)ccc1Cl	-	.	.	.	.	.
O=C(Oc1ccc(Br)cc1C(=S)N1CCOCC1)c1ccc(F)cc1	-	.	?	.	-	32µM
CNc1ccccc1C(C)(C)c1cc(C)[nH]n1	?	-	-	-	-	-
COC(=O)C1=C[C@@H](C(=O)OC)[C@H]2C3=C(C(=O)[C@@]2(C)NC(=O)c2ccccc2)[C@H](C)C(C(=O)OC)=C(C(=O)OC)[C@@H]3C1	-	.	.	.	-	-
O=C(NCc1ccccc1)c1ccc(NC2=NC3CS(=O)(=O)CC3S2)cc1 (stereo not drawn)	-	-	-	.	-	-
CC1CN2C(CCC(C)C2c2ccc(Br)cc2)C(=O)O1 (stereo not drawn)	.	.	.	.	.	-
N#CC1=C(SCc2ccccc2)NC(=O)CC1c1ccco1 (stereo not drawn)	-	?	.	?	-	45µM
O=S(=O)(NC1CC1)c1ccc(S(=O)(=O)N(Cc2ccccn2)C2CC2)cc1	-	70.8µM	-	.	-	-
Cc1c(O)c(=O)n(-c2ccccc2)n1C	-	8.9µM	-	-	-	?
O=C(COc1ccccc1-c1ccccc1)NCc1ccco1	-	-	.	-	-	89µM
COc1ccc(NS(=O)(=O)c2cc(-c3onc(C)c3C)ccc2C)c(OC)c1	-	-	-	.	-	.
COc1ccc(N(Cc2nnc3n2CCCCC3)C(=O)Nc2cccc(C)c2)cc1Cl	-	-	-	.	-	.
CO/N=C/C1C(=O)NN=C1c1ccccc1 (stereo not drawn)	12.6µM	?	?	-	-	-
Cc1ccc(C)c(N(CC(=O)NCCSCc2ccco2)S(C)(=O)=O)c1	-	?	?	-	-	20µM
CCN(CC(=O)Nc1ccccc1C(F)(F)F)C(=O)C1CCC1	-	-	-	-	-	.
CC[C@H](C)[C@H](NC(=O)[C@H](CC(C)C)NC(=O)[C@H](CO)NC(=O)[C@H](CCC(=O)O)NC(=O)[C@H](CC(C)C)NC(=O)[C@H](Cc1ccc(O)cc1)NC(=O)[C@H](CCCCN)NC(=O)[C@H](CCCCN)NC(=O)[C@H](C)NC(=O)[C@H](CO)NC(=O)[C@H](CC(C)C)NC(=O)[C@H](CCC(N)=O)NC(=O)CNC(=O)[C@H](CC(C)C)NC(=O)[C@H](CC(C)C)NC(=O)[C@H](CCCNC(=N)N)NC(=O)[C@H](CO)NC(=O)[C@H](Cc1ccccc1)NC(=O)[C@H](CC(=O)O)NC(=O)[C@H](CO)NC(=O)[C@@H](NC(=O)[C@H](Cc1ccccc1)NC(=O)[C@@H](NC(=O)CNC(=O)[C@H](CC(=O)O)NC(=O)[C@H](C)NC(=O)[C@@H](N)Cc1cnc[nH]1)C(C)C)[C@@H](C)O)C(N)=O	.	.	.	.	.	-
COc1cccc(-n2c(CN3CCN(c4ccccc4)CC3)nc3ccc([N+](=O)[O-])cc3c2=O)c1	?	20µM	?	-	-	28µM
CCO/C=C1/C(=O)N(C(C)=O)c2ccccc21	-	10µM	-	-	-	?
NC(=S)N/N=C1\c2ccccc2-c2c(C(=O)O)cccc21	-	28µM	-	-	-	79µM
CC(C)(C)c1ccc(C(=O)N2CCC(c3noc(-c4ccc(S(=O)(=O)N5CCCC5)cc4)n3)CC2)cc1	-	-	-	.	-	.
CC(C)C[C@H](NC(=O)[C@H](C)NC(=O)CNC(=O)[C@H](CCCCN)NC(=O)[C@H](CCCN=C(N)N)NC(=O)[C@H](C)NC(=O)[C@H](Cc1ccccc1)NC(=O)[C@@H](N)CCCN=C(N)N)C(=O)N[C@@H](CCCN=C(N)N)C(=O)N[C@@H](CCC(N)=O)C(=O)N[C@@H](CCCCN)C(=O)N[C@@H](CC(N)=O)C(=O)N[C@H](C(N)=O)C(C)C	.	.	.	.	.	-
Oc1ccc(/C=N/n2c(COc3ccccc3)n[nH]c2=S)c(O)c1	-	1.78µM	-	.	-	56.2µM
COc1cc([N+](=O)[O-])cc(/C=N/NC(=O)CSc2nnc(-c3ccccc3)n2C)c1O	?	.	-	.	-	-
COc1ccc(-c2cc(C(F)(F)F)c3c(=O)n(-c4ccccc4)[nH]c3n2)cc1	56µM	13µM	?	-	-	-
Cc1sc2nc(-c3cccs3)nc(N3CCCN(C)CC3)c2c1C	.	-	-	-	.	56.2µM
CCCCN1C(=O)c2ccc(C(=O)NCc3ccco3)cc2C1=O	-	?	-	.	-	-
CCOc1ccc(-c2cn3c(n2)sc2cc(C(=O)NCCCc4ccccc4)ccc23)cc1	-	22µM	-	.	-	.
